Assay results published in PubChem BioAssay (NCATS).
Records with an inconclusive call do not appear. Calls of active or inactive are those of the source. Calls follow the shape of the dose curve; as a rule, active = well fitted activation curve with a large enough effect; inconclusive = small, poorly fitted or top-dose-only effect; inactive = no such curve, though single readings can be large or run the other way.
Potency is read from the fitted curve at half-maximal effect.

These compounds were tested against Cellular tumor antigen p53 (Homo sapiens) (UniProt P04637) (assay: Primary qHTS for small molecule compounds that upregulate eGFP-tagged delta133p53alpha (in N-terminal) cells. (AID 2060322; also: nearly all actives have a fitted effect of over 75% in size;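 as to activation: cells pre-induced with doxycycline then dosed without doxycycline; series mostly up to about 56 µM; 0% = DMSO vehicle and 100% = reference activator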)). Settings: NCI-H358 eGFP-delta133p53alpha fluorescence, 24 h; activation: hits give high values.
Cellular tumor antigen p53 (Homo sapiens), sequence (P04637 whole entry, looked up): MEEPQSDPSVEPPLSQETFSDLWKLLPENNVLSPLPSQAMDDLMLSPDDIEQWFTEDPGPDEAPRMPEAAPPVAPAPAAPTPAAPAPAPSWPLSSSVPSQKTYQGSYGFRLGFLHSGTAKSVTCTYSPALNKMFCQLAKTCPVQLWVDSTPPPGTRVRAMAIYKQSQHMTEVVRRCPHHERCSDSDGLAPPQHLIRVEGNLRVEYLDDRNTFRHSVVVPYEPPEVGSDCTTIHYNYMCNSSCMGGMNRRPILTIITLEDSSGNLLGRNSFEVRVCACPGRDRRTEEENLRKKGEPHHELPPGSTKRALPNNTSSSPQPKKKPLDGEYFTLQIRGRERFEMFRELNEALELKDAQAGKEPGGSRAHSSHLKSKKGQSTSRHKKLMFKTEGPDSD
Method in brief: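 NCI-H358 cells pre-induced 24 h with 10 ng/ml doxycycline for eGFP-delta133p53alpha, plated dox-free and exposed 24 h at 37C to titrated compounds. Fixed, Hoechst-stained; gated GFP peak intensity by laser scanning cytometry, normalized to DMSO (0%) and 57.5 uM 5-azacytidine (100%).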
In the case of `Cc1cccc(C)c1NC(=O)CC12CCCN1CCC2`, the activation is reported as 5.86% (inactive). In the case of `Cc1nc(NC(=O)N2CCC[C@@H]2C(N)=O)sc1-c1ccnc(C(C)(C)C(F)(F)F)c1`, the activation is reported as -9.38% (inactive). In the case of `COc1cc(C=O)ccc1O`, the activation is reported as 5.02% (inactive). For `Nc1nc2ccc(Cl)cc2c2nc(-c3ccco3)nn12`, the Potency was 1.69 µM (active). In the case of `CCOC(=O)NNc1nncc2ccccc12`, the activation is reported as 20.1% (inactive). In the case of `Nc1nc(-c2ccccc2)c(Br)c(=O)[nH]1`, the activation is reported as -12.6% (inactive). For `CCCCC(C)(C)[C@H](O)C=C[C@H]1[C@H](O)CC(=O)[C@H]1CC=CCCCC(=O)O`, the activation was 1.38% (inactive). In the case of `Cn1c([N+](=O)[O-])cnc1COC(N)=O`, the activation is reported as -9.6% (inactive). In the case of `C#CC(C)(CC)OC(=O)c1ccccc1C(=O)O` (stereo not drawn), the activation is reported as -11.9% (inactive). With `O=C1O[C@H]([C@@H](O)CO)C(O)=C1O` the activation was -9.6% (inactive). In the case of `CC(C)(C)CC(C)(C)c1ccc(O)c(-n2nc3ccccc3n2)c1`, the activation is reported as -0.565% (inactive). For `O=C(N/N=C/c1ccc([N+](=O)[O-])o1)c1ccc(O)cc1`, the activation was 24.3% (inactive). With `C[C@H](NC(=O)C(C#N)=Cc1cccc(Br)n1)c1ccccc1` the activation was 11.9% (inactive). With `CCCC(=O)O[C@]1(C(=O)CCl)[C@@H](C)C[C@H]2[C@@H]3CCC4=CC(=O)C=C[C@]4(C)[C@@]3(F)C(=O)C[C@@]21C` the activation was -8.37% (inactive). `CN1CCN(N)CC1` was tested, and the activation was 0.837% (inactive). `NCCNCCNCCN` was tested, and the activation was -9.6% (inactive). In the case of `O=C1CCc2ccccc2O1`, the activation is reported as -6.7% (inactive). For `CN1[C@@H]2CC[C@H]1CC(OC(=O)C(O)c1ccccc1)C2` (stereo partly drawn), the activation was 5.08% (inactive).
